Structures are written as SMILES. The campaign covered roughly 390,000 compounds. About 2,600 (0.67%) were called active.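 The calls were made as follows: active = mean inhibition of replicates at least 50% and at least half of replicates each reaching 50%; inconclusive = half or more replicates reach 50% but mean below 50%; inactive = the rest.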 The full list was thinned out, with actives kept by preference.

The target in the experiment is Transforming acidic coiled-coil-containing protein 3 (Homo sapiens) (UniProt Q9Y6A5). Put plainly: inhibitors of ARNT PAS-B binding to TACC3 – biochemical, AlphaScreen, single concentration, primary screen (AID 623870).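 Also: 0% = complete ARNT plus TACC3 wells and 100% = ARNT alone without TACC3.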 The conditions noted are these: AlphaScreen His-ARNT PAS-B/GST-TACC3 binding, luminescence; at 9.99 µM; active compounds read high; TACC3 fragment carries E629A point mutation.
On to `COc1ccc(-c2ccc([C@@H]3[C@@H](C#N)N(C(=O)C4CCC4)[C@@H]3CO)cc2)cc1`, for which the inhibition is -0.479% (inactive). The result for `CCCc1[nH]nc2c1C(c1ccc(Br)s1)C(C#N)=C(N)O2` (stereo unspecified) reads 3.43% (inactive); that for `CCCN(C)C[C@@H]1OCCCC[C@@H](C)Oc2ccc(NS(=O)(=O)c3c(C)noc3C)cc2C(=O)N([C@H](C)CO)C[C@@H]1C`, -10.1% (inactive). The result for `C[C@@H]1CN([C@H](C)CO)C(=O)c2c(c3ccccc3n2C)-c2ccccc2CO[C@@H]1CN(C)C(=O)Nc1ccccc1` reads 6.33% (inactive); that for `COc1c(O)cc2oc(-c3ccc(O)c(O)c3)cc(=O)c2c1O`, 36.8% (active); that for `Cc1ccccc1CSc1nnc(-c2cccnc2)n1N`, -2.01% (inactive). The figure for `COc1ccccc1-c1cnc2c(c1)C(=O)N([C@H](C)CO)C[C@@H](C)[C@@H](CN(C)Cc1ccncc1)O2` is -5.7% (inactive); for `O=C(CCNc1n[nH]c(=O)[nH]c1=O)N/N=C\c1ccc(Br)cc1` it is 1.48% (inactive); for `Cc1cc(F)ccc1S(=O)(=O)N1CCCOC1CNC(=O)C(=O)NCCC1=CCCCC1` (stereo unspecified) it is 3.52% (inactive).

With `CCCNC(=O)Nc1ccc2c(c1)OC[C@@H](C)N(C(=O)c1ccccc1F)C[C@H](C)[C@@H](OC)CN(C)C2=O`, the inhibition is -9.6% (inactive). As for `Fc1ccccc1/C=N/Nc1cc(N2CCCCC2)ncn1`, the inhibition is 22.7% (inactive).

On to `COc1ccccc1C#Cc1ccc([C@@H]2[C@H](CO)N3CCCCN(CCC(F)(F)F)C[C@@H]23)cc1`, for which the inhibition is 26% (inactive). The result for `Cc1cccc(NC(=S)N(CCN(C)C)C(C)c2ccco2)c1` (stereo unspecified) reads -28.1% (inactive). The figure for `Cc1ccc(Cc2nnc(SCC(=O)Nc3ccccc3C)[nH]c2=O)cc1` is -1.06% (inactive); for `COc1ccc(S(=O)(=O)N(C)C[C@H]2OCCCC[C@@H](C)Oc3ccc(NC(=O)CCC(F)(F)F)cc3C(=O)N([C@@H](C)CO)C[C@H]2C)cc1` it is -1.27% (inactive); for `CCN(CC)CCOc1ccc2c(c1)C(=NNC(=O)c1ccccn1)c1cc(OCCN(CC)CC)ccc1-2` it is 58.8% (active).

As to `COCCNC(=O)Cn1cc(C(=O)c2cccs2)c2ccccc21`, the inhibition is -1.09% (active). With `O=C(C[C@H]1CC[C@H]2[C@@H](COC[C@H](O)CN2Cc2ccncc2)O1)NCC1CC1`, the inhibition is 14.4% (inactive). Consider `O=C(N[C@@H]1CC[C@H](CCn2cc(-c3ccccn3)nn2)O[C@@H]1CO)c1ccccc1`, for which the inhibition was 87.5% (active). The result for `COc1cc(C2c3cc4c(cc3C(O)C3COC(=O)C23)OCO4)cc(OC)c1OC` (stereo unspecified) reads -5.89% (inactive); that for `COc1cccc(NC(=O)C[C@H]2CC[C@@H]3[C@H](COc4ccc(NC(C)=O)cc4C(=O)N3C)O2)c1`, 13% (inactive).

What is called inhibition is the change of the read-out against control, counted positive when it falls.

The values above are taken from PubChem BioAssay AID623870 (Broad Institute, 2012).
